# The list is not random: actives were taken first. Their share in the collection is about 8.8%.
# IL-1B inflam inh: inhibitors of inflammasome signaling (IL-1 beta secretion); activity change, % at 57.5 µM; THP-1 LPS/ATP IL-1B secretion, AlphaLISA, 16 h; hits give low values; 4.7% of 360,000 active; in the data active = activity change below about -50%; inconclusive = mostly about -30% to -49%
#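 THP-1 cells pretreated 1 hr with compounds (up to 57.5 uM final), then stimulated with LPS (250 ng/mL final) plus ATP (1.25 mM final); secreted IL-1B measured by AlphaLISA after 16 hr, decreased signal indicating inhibition.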
# HT1080 IDH1KD tx: HT-1080 IDH1 knockdown cell toxicity (counter line); HT-1080 IDH1 knockdown viability, ATP luminescence, 48 h; Potency, µM (highest dose often 46.1 µM), for inactives: at the highest dose activity, negative = toxicity, actives largely listed as cytotoxic; 2% of 360,000 active;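 note: potency is the fitted concentration of half-maximal effect; 0% = DMSO wells and -100% = cell-free medium wells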
#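 Assay cells: HT-1080 with IDH1 knockdown, 750 per well, RPMI/5% FBS. Exposure: 48 h at 37 °C following 2 h pre-incubation. Read: CellTiter-Glo luminescence; fitted concentration-response, curve class assigned.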
# HT1080NT lethal: kills 2HG-producing HT-1080-NT fibrosarcoma cells; HT-1080-NT fibrosarcoma viability, CellTiter-Glo ATP luminescence, 48 h; Potency, µM (series often up to 46.1 µM), without a hit: at the highest dose activity, negative = less viability, most hits filed as cytotoxic; 1.6% of 360,000 active; AID 686970;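 note: NT is the 2HG producing partner of a matched IDH1 knockdown line; potency is the fitted concentration of half-maximal effect; 0% = DMSO-treated cells and -100% = media-only wells without cells; nearly all actives have a fitted effect of over 55% in size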
#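 Toxicity toward the 2HG-producing NT line was scored as %Activity, normalised to DMSO and no-cell wells, from CellTiter-Glo luminescence after 48 hours' treatment.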
# KB-V1 MDR tox: KB-V1 MDR subline cytotoxicity. KB-V1 MDR cells viability, CellTiter-Glo, 72 h. Potency, µM (doses to about 46.1 µM), actives largely listed as cytotoxic. 3.4% of 400,000 active; note: potency is the fitted concentration of half-maximal effect; nearly all actives have a fitted effect of over 60% in size
#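 KB-V1 MDR subline cells in DMEM (phenol-red free, 10% FBS) exposed to compounds in qHTS concentration series for 72 h at 37 degrees C. Viability read by CellTiter-Glo luminescence; concentration-effect curves fitted after normalization and correction.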
# KB-3-1 cytotox: KB-3-1 parental cell cytotoxicity. 1.4% of 400,000 active. AID 1347075. KB-3-1 viability, CellTiter-Glo ATP luminescence, 72 h. Potency, µM (doses to about 46.1 µM), actives largely listed as cytotoxic; note: potency is the fitted concentration of half-maximal effect; nearly all actives have a fitted effect of over 60% in size
#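 Viability of parental KB-3-1 cells, measured by CellTiter-Glo luminescence, followed a 72 h incubation at 37 °C with pinned compounds in phenol-red-free DMEM containing 10% FBS.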
# Numbers without * were called inactive; i = inactive; u = inconclusive; x = no result given; [ ] = another dose, or the depositor's remark. Unless noted, calls come from the whole dose curve; as a rule, active = well fitted curve in the direction sought with a large enough effect; inconclusive = small, poorly fitted or top-dose-only effect, or another doubt; inactive = no such curve, though single readings can be large; an effect the other way counts as inactive or inconclusive. Unless noted, % is set by controls: 0 for no effect and ±100 for the full control effect.
SMILES,IL-1B inflam inh,HT1080 IDH1KD tx,HT1080NT lethal,KB-V1 MDR tox,KB-3-1 cytotox
Cc1ccc(N2CC(C(=O)N3CCC(C(=O)Nc4nnc(C(C)(C)C)s4)CC3)CC2=O)cc1 (configuration not stated),u,4%,1%,i,i
Nc1cc2c3c(cccc3c1)C(=O)N(CCN1CCCC1)C2=O,-99*,u,21µM*,23µM*,u
COCCn1c(SCC(=O)c2c[nH]c3ccccc23)nnc1-c1ccncc1,33,0%,-7%,i,i
S=C(Nc1ccc(Br)cc1)NC1CCCC1,-62*,-9%,-10%,i,i
O=C(c1cn(CCOc2ccc(Cl)cc2)c2ccccc12)C1CCCCC1,x,x,x,i,i
COc1ccccc1N1CCN(C(=O)c2ccc(Cl)c(S(=O)(=O)NCc3ccco3)c2)CC1,-6,7.1µM*,8.9µM*,13µM*,7.1µM*
Cc1ccc(S(=O)(=O)Nc2ccccc2/C=N/c2nc3ccccc3n2C(C)C)cc1,-4,15µM*,18µM*,i,i
Cc1ccc(-c2nn(CC(=O)NCc3cc(-c4nn(C)c(=O)c5ccccc45)ccc3C)c(=O)c3ccccc23)cc1,38,u,u,7.3µM*,23µM*
Cc1ccc(NC(=O)CCCCCC2NC(=O)NC2C)cc1 (configuration not stated),-95*,-6%,3%,i,i
CCn1c(SCC#N)nc2c(c1=O)C1(CCCC1)Cc1ccccc1-2,-7,-22%,-2%,i,u
CCN(CC(=O)Nc1ccc(OC)c(OC)c1)S(=O)(=O)c1ccc(C)cc1,26,-3%[9.24 µM],-3%,13µM*,i
CCCN(CCC)CCCNC(=O)c1cc2cc3ccc(OC)cc3nc2o1,-78*,-14%,u,i,i
CCc1nc(SCC(=O)NCCc2ccccc2)c2oc3ccccc3c2n1,-11,7%,7%,18µM*,i
COc1ccc(/C=N/NC(=O)c2cccnc2)cc1CN1CCc2cc(OC)c(OC)cc2C1C (configuration not stated),50,-12%,-13%,i,i
Cc1c(CCO)c(=O)[nH]n1S(=O)(=O)c1ccc(F)cc1,4,10%,-1%,i,i
CN(C)CCNc1ccc(Cl)cc1[N+](=O)[O-],3,9%,12%,i,i
COc1ccc(CN2CCc3c([nH]c4ccccc34)C2)c(OC)c1C,-89*,15µM*,u,i,i
COc1ccc(N)c2c1C(=O)c1ccccc1C2=O,-85*,-24%,-9%,u,i
COc1cc(-c2noc(C)c2C(=O)NCC[C@@H]2CCCN2C)cc(OC)c1OC,-5,-3%,-1%,i,i
O=C(COCc1ccccc1)N[C@@H]1c2ccccc2CC[C@H]1OCc1ccccc1,-6,-3%,-1%,i,i
CCOC(=O)C(C)(C)N(Cc1ccccc1C)S(=O)(=O)c1ccc(Cl)c([N+](=O)[O-])c1,-97*,u,u,i,i
CC(C)(C)c1cccc(P(=O)(c2ccccc2)c2ccccc2)c1O,-71*,-6%,-22%,i,u
O=C(Nc1ccccn1)C1CCN(S(=O)(=O)c2cccs2)CC1,-1,-1%[9.24 µM],-7%,u,i
Cc1ccc(Cc2c(-c3ccc(C#N)cc3)nc3ccc(Br)cn23)cc1,-9,-5%,-14%,i,u
O=C(/C=C/c1ccc([N+](=O)[O-])cc1)Nc1cccc(S(=O)(=O)NC2=NCCCCC2)c1,u,-8%,0%,18µM*,i
SMILES,IL-1B inflam inh,HT1080 IDH1KD tx,HT1080NT lethal,KB-V1 MDR tox,KB-3-1 cytotox
COc1ccc(C(=O)N=c2sc3c(C)ccc(OC)c3n2C)cc1,37,16%,-1%,5.8µM*,9.2µM*
CC(C)(C)C(=O)Cn1ncc(Br)c(Br)c1=O,-100*,u,u,i,10µM*
Nc1nc2c(Br)ccc(Br)c2cc1C(=O)NCc1cccc2ccccc12,-2,16µM*,-20%,i,i
Cc1ccccc1OCCCCCNCCO,1,4%,-12%,i,i
CC(NC(=O)C(=O)NCCN1CCN(C(=O)c2ccc([N+](=O)[O-])cc2)CC1)c1ccccc1 (configuration not stated),26,3%,4%,i,i
Cc1ccc(C2(c3ccc(C)cc3)CC2C(=O)Nc2ccc([N+](=O)[O-])cc2O)cc1 (configuration not stated),-73*,16µM*,21µM*,15µM*,u
COc1ccc(NC(=O)CC2CCCCC2)cc1OC,15,-2%,-3%,i,i
O=C(c1cc([N+](=O)[O-])ccc1Cl)N1CCc2ccccc21,-18,-16%,-4%,i,i
COc1cc(/C=C2/NC(=O)N(Cc3ccccc3F)C2=O)cc(OC)c1OC,u,-23%,-6%,0.18µM*,i
CCC(=O)c1ccc(OCc2ccc(C(=O)c3ccccc3)cc2)cc1,-136*,u,-15%,10µM*,u
CC1=C(C(=O)N(C(C)C)C(C)C)CC(CC(=O)NCc2cccc3ccccc23)C(=O)N1Cc1ccc(F)cc1 (configuration not stated),-68*,u,u,u,u
Cc1cc(C)c(C#N)c(SCC(=O)c2cc(C)n(CCc3ccccc3)c2C)n1,-11,-10%,0%,i,i
Clc1cncc(Cl)c1N/N=C/c1ccncc1,-95*,u,-14%,u,i
Cc1cccc(NS(=O)(=O)c2cc3c(cc2C)NC(=O)CO3)c1,-12,-13%,-1%,i,i
Clc1cccc(Cl)c1/C=N/Nc1c(Cl)cncc1Cl,-82*,5.2µM*,2.3µM*,u,4.6µM*
COC1(OC)N=C(N)C2(C#N)C(c3ccc(F)cc3)C12C#N (configuration not stated),9,8%,5%,i,i
CN(CCOc1ccc(Br)cc1)C(=O)CNC(=O)c1ccc2ccccc2c1,-91*,-26%,-9%,i,i
Cc1ccc(-c2nn(-c3ccccc3)cc2C(N)=O)o1,17,2%,4%,i,i
O=C(Nc1nnc(C2CC2)o1)c1ccc(S(=O)(=O)N2CCCCC2)cc1,-69*,-29%,-15%,i,u
COc1ccc(-n2nc3c(c2NC(=O)c2ccccc2)CS(=O)(=O)C3)cc1,-6,u,-2%,i,i
COc1ccc(CCn2c3c(c(=O)[nH]c2=S)CN(CC(C)C)CN3)cc1OC,x,17%,2%,x,x
N#C/C(=C(/O)c1ccc2c(c1)OCO2)c1nc2cc(C(F)(F)F)ccc2s1,-54*,u,u,u,15µM*

# Screening results as filed in PubChem.
